# In PubChem BioAssay (Tox21):
# Where “and” joins values, the source holds several entries; their conditions need not be identical. Identical values can stand only once. The source holds several records for some structures; these can differ, active in one and inactive in another. Calls of active or inactive are those of the source. A call without a number means that no potency is given here. Unless noted, calls come from the whole dose curve; as a rule, active = well fitted curve in the direction sought with a large enough effect in the repeat runs; inconclusive = weak or mixed curves; inactive = no such curve, though single readings can be large; an effect the other way counts as inactive or inconclusive. Residues, ends and D or L forms follow the SMILES beside them.
# Key:
# [1] = qHTS assay to identify small molecule antagonists of the glucocorticoid receptor (GR) signaling pathway - cell viability counter screen (AID 720693); note: nearly all actives have a fitted effect of over 55% in size
# [2] = qHTS assay for identifying genotoxic compounds that show differential cytotoxicity against isogenic chicken DT40 cell lines with known DNA damage response pathways - wild type cell line (AID 743012); note: nearly all actives have a fitted effect of over 60% in size; note: potency is the fitted concentration of half-maximal effect
# Outline: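 Luminescent ATP viability signal (CellTiter-Glo, 30 min RT) recorded after wild type DT40 cells were incubated with compounds for 40 h at 37 C/5% CO2.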
# [3] = qHTS assay for identifying genotoxic compounds that show differential cytotoxicity against isogenic chicken DT40 cell lines with known DNA damage response pathways - Rev3 mutant cell line (AID 743014); note: nearly all actives have a fitted effect of over 55% in size; note: potency is the fitted concentration of half-maximal effect
# [4] = qHTS assay for identifying genotoxic compounds that show differential cytotoxicity against isogenic chicken DT40 cell lines with known DNA damage response pathways - Rad54/Ku70 mutant cell line (AID 743015); note: nearly all actives have a fitted effect of over 60% in size; note: potency is the fitted concentration of half-maximal effect
# [5] = qHTS assay to identify small molecule antagonists of the androgen receptor (AR) signaling pathway - cell viability counter screen (AID 743033; note: nearly all actives have a fitted effect of over 45% in size)
# [6] = biological target: Androgen receptor (Homo sapiens) (UniProt P10275); experiment: qHTS assay to identify small molecule antagonists of the androgen receptor (AR) signaling pathway (AID 743035; active = well fitted inhibition curve with a large enough effect in the signal ratio in the repeat runs, not every such curve was filed as active; inconclusive = weak or mixed curves, or effect the other way; inactive = no such curve, though single readings can be large or run the other way; the % refers to the signal ratio)
# Outline: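 Quantitative HTS of the Tox21 10K library used HEK293 AR-UAS-bla cells stimulated with R1881 alongside compound for 16 h at 37C, followed by beta-lactamase FRET detection (LiveBLAzer B/G, 2 h, RT).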
# [7] = biological target: Androgen receptor (Homo sapiens) (UniProt P10275); experiment: qHTS assay to identify small molecule agonists of the androgen receptor (AR) signaling pathway (AID 743036; active = well fitted activation curve with a large enough effect in the signal ratio in the repeat runs, with a control signal flat, not every such curve was filed as active; inconclusive = weak or mixed curves, or effect the other way; inactive = no such curve, though single readings can be large or run the other way; the % refers to the signal ratio)
# Outline: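 Reporter line: GeneBLAzer AR-UAS-bla-GripTite (HEK293). Steps: plate cells, 4 h rest, add compounds, 16 h at 37C, add LiveBLAzer B/G substrate, 2 h at RT, read fluorescence.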
# [8] = biological target: Androgen receptor (Homo sapiens) (UniProt P10275); experiment: qHTS assay to identify small molecule agonists of the androgen receptor (AR) signaling pathway using the MDA cell line (AID 743040; note: nearly all actives have a fitted effect of over 20% in size)
# Outline: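 Cell-based luciferase reporter: MDA-kb2, MMTV promoter (AR + GR response elements). 16 h compound exposure at 37C; ONE-Glo, 30 min RT, luminescence.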
# [9] = biological target: Androgen receptor (Homo sapiens) (UniProt P10275); experiment: qHTS assay to identify small molecule antagonists of the androgen receptor (AR) signaling pathway using the MDA cell line (AID 743042; note: nearly all actives have a fitted effect of over 55% in size)
# Outline: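 MDA-kb2 cells (human breast carcinoma, stably carrying an MMTV-luciferase reporter responsive to AR and GR) were plated at 3,000 cells/well and preincubated 5 hr at 37C, then given compound plus R1881 agonist for 16 h. ONE-Glo luminescence was read.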
# [10] = qHTS assay to identify small molecule antagonists of the thyroid receptor (TR) signaling pathway - cell viability counter screen (AID 743064); note: nearly all actives have a fitted effect of over 50% in size; note: potency is the fitted concentration of half-maximal effect
# Outline: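 Plate GH3.TRE-Luc cells; incubate 4 h at 37 °C; add compound, then T3 to 1 nM final; incubate 23.5 h; add CellTiter-Fluor; incubate 30 min at 37 °C, 5% CO2; read fluorescence.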
# [11] = qHTS assay to identify small molecule antagonists of the thyroid receptor (TR) signaling pathway (AID 743065); note: nearly all actives have a fitted effect of over 55% in size; note: potency is the fitted concentration of half-maximal effect
# Outline: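 GH3.TRE-Luc rat pituitary cells carrying two TR response elements driving luciferase were plated for 4 h, given compound plus 1 nM T3 (final), and incubated 23.5 h at 37 C. ONE-Glo luminescence measured reporter inhibition; CellTiter-Fluor fluorescence tracked cytotoxicity.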
# [12] = test system: thyroid hormone receptor (rat, GH3 cells); experiment: qHTS assay to identify small molecule agonists of the thyroid receptor (TR) signaling pathway (AID 743066; calls by dose curve; note: potency is the fitted concentration of half-maximal effect)
# [13] = qHTS assay to identify small molecule antagonists of the estrogen receptor alpha (ER-alpha) signaling pathway - cell viability counter screen (AID 743074; calls by dose curve;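 note: HEK293 cells carrying ER-alpha-UAS-bla reporter stimulated with 17beta-estradiol; nearly all actives have a fitted effect of over 45% in size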; note: potency is the fitted concentration of half-maximal effect)
# [14] = qHTS assay to identify small molecule antagonists of the estrogen receptor alpha (ER-alpha) signaling pathway using the BG1 cell line - cell viability counter screen (AID 743081);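 note: compound given together with 17beta-estradiol as the ER stimulus; series mostly up to about 70 µM; nearly all actives have a fitted effect of over 45% in size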
# Aromatase (Homo sapiens) = Aromatase (Homo sapiens) (UniProt P11511); experiment: qHTS assay to identify aromatase inhibitors (AID 743083); note: nearly all actives have a fitted effect of over 55% in size; note: potency is the fitted concentration of half-maximal effect
# [15] = qHTS assay to identify small molecule antagonists of the androgen receptor (AR) signaling pathway using the MDA cell line - cell viability counter screen (AID 743041; note: nearly all actives have a fitted effect of over 45% in size)
# Outline: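 In this qHTS counter assay, fluorescence intensity after CellTiter-Fluor addition indicated viability of MDA-kb2 AR-luc cells given compounds and R1881 for 16 h at 37C.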
# [16] = biological target: Estrogen receptor (Homo sapiens) (UniProt P03372); experiment: qHTS assay to identify small molecule antagonists of the estrogen receptor alpha (ER-alpha) signaling pathway (AID 743069; active = well fitted curve in the direction sought with a large enough effect in the signal ratio in the repeat runs, not every such curve was filed as active; inconclusive = weak or mixed curves, or effect the other way; inactive = no such curve, though single readings can be large or run the other way; the % refers to the signal ratio; note: potency is the fitted concentration of half-maximal effect)
# Outline: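 A 17beta-estradiol challenge was applied right after compound transfer to ER-alpha-UAS-bla HEK293 cells previously kept in charcoal-stripped serum. Plates stood 18 hr at 37C and 5% CO2; fluorescence was read following 2 hr FRET substrate loading at room temperature.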
# [17] = biological target: Estrogen receptor (Homo sapiens) (UniProt P03372); experiment: qHTS assay to identify small molecule agonists of the estrogen receptor alpha (ER-alpha) signaling pathway (AID 743075; calls by dose curve;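 note: HEK293 GripTite cells with ER-alpha and UAS-driven beta-lactamase reporter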)
# [18] = biological target: Estrogen receptor (Homo sapiens) (UniProt P03372); experiment: qHTS assay to identify small molecule agonists of the estrogen receptor alpha (ER-alpha) signaling pathway using the BG1 cell line (AID 743079); note: nearly all actives have a fitted effect of over 20% in size; note: potency is the fitted concentration of half-maximal effect
# [19] = qHTS assay to identify small molecule antagonists of the estrogen receptor alpha (ER-alpha) signaling pathway using the BG1 cell line (AID 743080; calls by dose curve;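 note: BG1 cells stimulated with 17beta-estradiol alongside compound; nearly all actives have a fitted effect of over 25% in size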; note: potency is the fitted concentration of half-maximal effect)
# Outline: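 BG1Luc4E2, endogenous ER-alpha, 4xERE-luc; 5 d charcoal-stripped FBS, phenol red free; 24 h plating; cpd + 17beta-estradiol 21.5 h, 37 C/5% CO2; CellTiter-Fluor viability 30 min, then ONE-Glo luciferase 30 min RT.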
# Sequence of Estrogen receptor (Homo sapiens) (P03372 whole entry, looked up): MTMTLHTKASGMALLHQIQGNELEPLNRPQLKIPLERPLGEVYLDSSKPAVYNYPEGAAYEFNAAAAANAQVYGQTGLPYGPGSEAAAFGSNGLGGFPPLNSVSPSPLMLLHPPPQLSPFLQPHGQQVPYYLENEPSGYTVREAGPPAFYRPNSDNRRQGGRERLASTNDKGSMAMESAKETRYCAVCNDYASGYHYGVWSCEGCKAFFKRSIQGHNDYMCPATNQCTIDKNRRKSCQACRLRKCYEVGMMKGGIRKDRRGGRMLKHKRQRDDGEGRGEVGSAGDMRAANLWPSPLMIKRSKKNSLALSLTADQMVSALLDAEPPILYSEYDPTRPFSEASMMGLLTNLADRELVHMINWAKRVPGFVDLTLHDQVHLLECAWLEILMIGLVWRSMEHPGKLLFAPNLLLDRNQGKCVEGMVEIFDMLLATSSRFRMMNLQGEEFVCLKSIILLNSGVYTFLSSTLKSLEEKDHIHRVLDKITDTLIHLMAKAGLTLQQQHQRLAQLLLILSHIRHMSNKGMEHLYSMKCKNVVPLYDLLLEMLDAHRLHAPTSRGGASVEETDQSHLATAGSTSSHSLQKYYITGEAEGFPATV
# Sequence of Androgen receptor (Homo sapiens) (P10275 whole entry, looked up): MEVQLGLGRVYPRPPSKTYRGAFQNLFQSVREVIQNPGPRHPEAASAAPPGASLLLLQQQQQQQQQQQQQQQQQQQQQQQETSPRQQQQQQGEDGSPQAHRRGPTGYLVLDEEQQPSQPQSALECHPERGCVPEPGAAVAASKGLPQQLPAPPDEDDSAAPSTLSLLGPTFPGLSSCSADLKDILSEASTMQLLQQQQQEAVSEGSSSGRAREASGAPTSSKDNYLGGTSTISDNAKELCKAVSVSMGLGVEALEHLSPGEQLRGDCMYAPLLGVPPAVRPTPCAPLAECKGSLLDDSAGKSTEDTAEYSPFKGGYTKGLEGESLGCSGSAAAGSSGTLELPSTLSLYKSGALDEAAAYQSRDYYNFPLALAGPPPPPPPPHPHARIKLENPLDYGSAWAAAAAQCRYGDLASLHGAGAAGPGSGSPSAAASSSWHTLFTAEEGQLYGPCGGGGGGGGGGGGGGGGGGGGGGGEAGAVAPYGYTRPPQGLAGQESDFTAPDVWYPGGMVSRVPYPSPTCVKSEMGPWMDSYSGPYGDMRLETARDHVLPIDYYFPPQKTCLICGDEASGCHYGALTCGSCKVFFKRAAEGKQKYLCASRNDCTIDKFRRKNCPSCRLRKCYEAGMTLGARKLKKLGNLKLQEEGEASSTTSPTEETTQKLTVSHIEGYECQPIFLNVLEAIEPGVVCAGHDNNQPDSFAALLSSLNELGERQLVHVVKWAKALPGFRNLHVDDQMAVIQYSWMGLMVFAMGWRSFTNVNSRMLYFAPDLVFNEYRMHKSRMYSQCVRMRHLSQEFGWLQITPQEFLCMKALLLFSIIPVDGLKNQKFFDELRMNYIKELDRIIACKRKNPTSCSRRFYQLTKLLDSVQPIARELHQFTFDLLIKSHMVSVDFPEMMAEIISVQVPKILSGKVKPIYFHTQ
# Sequence of Aromatase (Homo sapiens) (P11511 whole entry, looked up): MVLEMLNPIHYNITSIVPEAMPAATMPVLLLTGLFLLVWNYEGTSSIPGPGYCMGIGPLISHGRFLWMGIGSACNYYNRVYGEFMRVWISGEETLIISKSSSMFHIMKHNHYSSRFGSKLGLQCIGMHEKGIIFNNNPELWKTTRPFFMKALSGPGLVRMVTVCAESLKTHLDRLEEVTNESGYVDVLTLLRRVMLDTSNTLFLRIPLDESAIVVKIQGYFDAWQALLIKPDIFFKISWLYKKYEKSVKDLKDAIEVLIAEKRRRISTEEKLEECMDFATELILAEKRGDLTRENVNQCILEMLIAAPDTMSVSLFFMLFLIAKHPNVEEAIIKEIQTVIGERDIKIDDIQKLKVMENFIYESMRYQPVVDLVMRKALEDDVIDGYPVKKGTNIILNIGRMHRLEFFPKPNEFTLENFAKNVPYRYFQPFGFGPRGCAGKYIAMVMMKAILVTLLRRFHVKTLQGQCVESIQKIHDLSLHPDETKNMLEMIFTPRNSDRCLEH
SMILES,Potency [1],Potency [2],Potency [3],Potency [4],outcome [5],outcome [6],outcome [7],Potency [8],outcome [9],Potency [10],Potency [11],Potency [12],Potency [13],Potency [14],Potency (Aromatase (Homo sapiens)),Potency [15],Potency [16],Potency [17],Potency [18],Potency [19]
c1ccc2[nH]ccc2c1,inactive,inactive,inactive,inactive,inactive,inactive,inactive,inactive,inactive,inactive,inactive,inactive,inactive,inactive,inactive,,,,,
OC(Cn1cncn1)(Cn1cncn1)c1ccc(F)cc1F,inactive,inactive,inactive,inactive,inactive,,,,,inactive,inactive,inactive,inactive,inactive,,inactive,inactive,inactive,inactive,inactive
COC(=O)[C@H](Cc1ccccc1)NC(=O)[C@@H](N)CC(=O)O (H-Asp-Phe-OMe),inactive,,inactive,inactive,inactive,,,,,inactive,inactive,inactive,inactive,inactive,inactive,inactive,inactive,inactive,inactive,inactive
O=S(=O)(O)c1ccc2cc(O)ccc2c1,inactive,,inactive,inactive,inactive,,,,,inactive,inactive,inactive,inactive,inactive,inactive,,,,,
CCCNC(=O)NS(=O)(=O)c1ccc(Cl)cc1,inactive,,inactive,inactive,inactive,,,,,inactive,inactive,inactive,inactive,inactive,inactive,,inactive,inactive,inactive,inactive
Cn1c(=O)c2[nH]cnc2n(C)c1=O,inactive,,,,inactive,,,,,inactive,inactive,inactive and 30.6 µM (active),inactive,inactive,inactive,,inactive,inactive,inactive,inactive
COc1ccc2[nH]cc(CCNC(C)=O)c2c1,inactive,,inactive,inactive,inactive,,,,,inactive,inactive,inactive,inactive,inactive,inactive,,inactive,inactive,inactive and 55.3 µM (active),inactive
C[C@]12C=CC(=O)C=C1CC[C@@H]1[C@@H]2[C@@H](O)C[C@@]2(C)[C@H]1CC[C@]2(O)C(=O)CO,inactive,,inactive,,inactive,,,,,inactive,inactive,inactive,inactive,inactive,inactive,,,inactive,inactive,
CC(=O)NS(=O)(=O)c1ccc(N)cc1,inactive,,inactive,inactive,inactive,,,,,inactive,inactive,inactive,inactive,inactive,inactive,,inactive,inactive,inactive,inactive
NC(=O)c1cnccn1,inactive,,inactive,inactive,inactive,,,,,inactive,,,inactive,inactive,inactive,inactive,inactive,inactive,inactive,inactive
Nc1ccn([C@H]2CC[C@@H](CO)O2)c(=O)n1,inactive,,24.3 µM (active),53.5 µM (active) and 24.3 µM (active),inactive,,,,,inactive,inactive,inactive,inactive,inactive,inactive,,inactive,inactive,inactive,inactive
Cc1ccc(S(=O)(=O)NC(=O)NN2CCCCCC2)cc1,inactive,,inactive and 68.6 µM (active),inactive,inactive,,,,,inactive,inactive,inactive,inactive,inactive,inactive,,inactive,inactive,inactive and 30.6 µM (active),inactive
CCCCCCCCCCCCCCCC(=O)O,inactive,,inactive,inactive,inactive,,,,,inactive,inactive,inactive,inactive,inactive,inactive,inactive,,,,
Nc1ccc(S(=O)(=O)c2ccc(N)cc2)cc1,inactive,,inactive,inactive,inactive,,,,,,inactive,inactive,inactive,inactive,inactive,inactive,inactive,inactive,inactive,inactive
C/C=C/c1ccc(OC)cc1,inactive,,inactive,inactive,inactive,,,,,inactive,inactive,inactive,inactive,inactive,inactive,,,,,
Cc1cn([C@H]2C[C@H](N=[N+]=[N-])[C@@H](CO)O2)c(=O)[nH]c1=O,inactive,,,,inactive,,,,,inactive,inactive,inactive,inactive,inactive,inactive,inactive,inactive,inactive,inactive and 17.7 µM (active),inactive
Nc1ccc(S(=O)(=O)Nc2nccs2)cc1,inactive,,inactive,inactive,inactive,,,,,inactive,,,inactive,inactive,inactive,inactive,inactive,inactive,inactive,inactive
CNC[C@H](O)c1cccc(O)c1,inactive,,inactive,inactive,inactive,,,,,inactive,inactive,inactive,inactive and 3.89 µM (active),inactive,inactive,,,,,
Cn1cc[nH]c1=S,inactive,,inactive,inactive,inactive,,,,,inactive,inactive,inactive,inactive,inactive,inactive,,inactive,inactive,inactive,inactive
O=C(O)CS,inactive,,inactive and 43.6 µM (active),inactive and 12.3 µM (active),inactive,,,,,inactive and 61.6 µM (active),inactive,inactive,inactive,inactive,inactive,,inactive,inactive,inactive,inactive

SMILES,Potency [1],Potency [2],Potency [3],Potency [4],outcome [5],outcome [6],outcome [7],Potency [8],outcome [9],Potency [10],Potency [11],Potency [12],Potency [13],Potency [14],Potency (Aromatase (Homo sapiens)),Potency [15],Potency [16],Potency [17],Potency [18],Potency [19]
O=C(O)CCCCC(=O)O,inactive,,,,inactive,,,,,inactive,inactive,inactive,inactive,inactive,inactive,,inactive,inactive,inactive,inactive
CCC1(c2ccccc2)C(=O)NCNC1=O,inactive,,,,inactive,,,,,inactive,inactive,inactive,inactive,inactive,inactive,,,,,
CC1(C)[C@@H]2CC[C@@]1(C)C(=O)C2,inactive,,4.73 µM (active) and inactive,2.98 µM (active) and inactive,inactive,,,,,inactive,inactive,inactive,inactive,inactive,inactive,,inactive,inactive,inactive,inactive
NS(=O)(=O)c1cc(C(=O)O)c(NCc2ccco2)cc1Cl,inactive,,inactive,inactive,inactive,,,,,inactive,inactive,inactive,inactive,inactive,,,inactive,inactive,15 µM (active),inactive
NC(=O)NC1NC(=O)NC1=O (configuration not stated),inactive,,inactive,inactive,inactive,,,,,inactive,inactive,inactive,inactive,inactive,inactive,,,,,
O=C(c1ccccc1)c1ccccc1,inactive,,,,inactive,inactive,inactive,,inactive,inactive,,,inactive,inactive,inactive,inactive,,,,
O=C(O)c1cccnc1,inactive,,inactive,inactive,inactive,,,,,inactive,inactive,inactive,inactive,inactive,inactive,inactive,,,,
Cc1ccccc1C(OCCN(C)C)c1ccccc1 (configuration not stated),inactive,,inactive and 61.1 µM (active) and 54.5 µM (active),inactive and 61.1 µM (active) and 68.6 µM (active),inactive,,,,,,21.1 µM (active) and 27.3 µM (active),inactive,inactive,inactive,inactive,,inactive,inactive,inactive,inactive
O=C(O)C(=O)O,inactive,,inactive,inactive,inactive,,,,,inactive,,,inactive,inactive,inactive,inactive,,,,
NC(N)=O,inactive,,inactive and 17.2 µM (active),inactive and 21.7 µM (active),inactive,,,,,inactive,inactive,inactive,inactive,inactive,inactive,inactive,inactive,inactive,inactive,inactive
O=NO,inactive,,inactive,inactive,inactive,,,,,inactive,inactive,inactive,inactive,inactive,inactive,inactive,,,,
Nc1ccc(O)c(C(=O)O)c1,inactive,,inactive,inactive,inactive,,,,,inactive,,,inactive,inactive,inactive,,inactive,inactive,inactive and 68.6 µM (active),inactive
CCOc1ccc(NC(=O)CC(C)O)cc1 (configuration not stated),inactive,,inactive,inactive,inactive,,,,,inactive,inactive,inactive,inactive,inactive,inactive,inactive,,,,
N=C(N)c1ccc(OCCCCCOc2ccc(C(=N)N)cc2)cc1,,1.88 µM (active) and 5.42 µM (active) and 1.31 µM (active),2.98 µM (active) and 2.16 µM (active) and 1.85 µM (active),2.66 µM (active) and 2.72 µM (active) and 1.65 µM (active),,,,,,60.8 µM (active) and 46.4 µM (active),26.6 µM (active) and 60.8 µM (active) and 58.4 µM (active),inactive,inactive,inactive,26.1 µM (active),inactive,12 µM [inconclusive] (active) and 15.4 µM [inconclusive] (active) and 46.8 µM [inconclusive] (active),inactive,,11.9 µM (active) and 46.4 µM (active)
NNC(=O)c1ccncc1,inactive,,inactive,inactive,inactive,,,,,inactive,inactive,inactive,inactive,inactive,inactive,,inactive,inactive,inactive,inactive
O=C(O)CCC(=O)O,inactive,,inactive,inactive,inactive,,,,,inactive,inactive,inactive,inactive,inactive,inactive,inactive,inactive,inactive,inactive,inactive
CCCCOC(=O)CC(CC(=O)OCCCC)(OC(C)=O)C(=O)OCCCC,inactive,,inactive,inactive and 54.5 µM (active),inactive,,,,,inactive,,inactive,inactive,inactive,inactive,,,,,
Nc1ccc(C(=O)O)cc1,inactive,,inactive,inactive,inactive,,,,,,,,inactive,inactive,inactive,,inactive,inactive,inactive,inactive
COc1c2occc2cc2ccc(=O)oc12,inactive,,inactive,inactive,inactive,,,,,,,,inactive and 1.74 µM (active),inactive,,,,,,
